Nine compounds from PubChem BioAssay (NCI) can be followed below.

SMILES strings stand for the structures. About 83,000 compounds went through this panel and 20% of them were active in at least one assay; those are over-represented in the sample as a whole.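 A percent growth of 40 corresponds to 60% growth inhibition; 0 means no net growth; -100 means all cells died. Active threshold: below 10.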 Unmarked numbers belong to inactive results. Activity calls are given as the source filed them.

Test systems include SR leukemia; OVCAR-8 ovarian; OVCAR-5 ovarian; OVCAR-4 ovarian; SK-OV-3 ovarian; IGROV1 ovarian; OVCAR-3 ovarian; HS 578T breast; NCI/ADR-RES ovarian; T-47D breast; BT-549 breast; MDA-MB-435 melanoma; SW-620 colon; MCF7 breast; HCT-116 colon; HCC-2998 colon; KM12 colon; RPMI-8226 leukemia.
Holding throughout (assay): NCI-60 one-dose screen, 48 h (100 = growth as untreated, 0 = no growth, -100 = all killed)
What all share (conditions): 10 µM unless noted

Turning to `OC(c1cccc(C(F)(F)F)c1)c1cnccc1NC1CCCCCC1` (stereo unspecified), the growth with SR leukemia was -14.7% (active); in the experiment with OVCAR-8 ovarian it was 58.2%; in the experiment on OVCAR-5 ovarian, 79.8%; with OVCAR-4 ovarian it was 52.7%; in the experiment with SK-OV-3 ovarian, 71.4%; with IGROV1 ovarian, 44.2%. For the same compound, the growth is 57.5% with OVCAR-3 ovarian; 64.4% with HS 578T breast; 39.2% in the experiment with NCI/ADR-RES ovarian; -3.18% (active) with T-47D breast; 71.4% in the experiment with BT-549 breast; 32.6% with MDA-MB-435 melanoma. In addition, the growth in the experiment with SW-620 colon is 3.19% (active); in the experiment on MCF7 breast, -6.03% (active); in the experiment on HCT-116 colon it was 14.4%; in the experiment on HCC-2998 colon, -70.1% (active); in the experiment with KM12 colon it was 3.96% (active).
In the case of `CNC(=O)c1cc(Oc2ccc3nc(NC(=O)Nc4ccc(CN5CCOCC5)c(C(F)(F)F)c4)sc3c2)ccn1`, the growth with SR leukemia was -0.0928% (active); in the experiment on OVCAR-8 ovarian it was 18%; with OVCAR-5 ovarian, 38.6%; in the experiment on OVCAR-4 ovarian, 20%; with SK-OV-3 ovarian it was 79.1%; in the experiment with IGROV1 ovarian, 40%. In addition, the growth in the experiment on OVCAR-3 ovarian was 6.85% (active); with HS 578T breast it was 47.3%; in the experiment with NCI/ADR-RES ovarian, 4.65% (active); with BT-549 breast it was 12.2%; with MDA-MB-435 melanoma, 13%; in the experiment on SW-620 colon, 27.4%. For the same compound, the growth with MCF7 breast was 6.95% (active); with HCT-116 colon, 6.2% (active); in the experiment with HCC-2998 colon, 32.3%; in the experiment on KM12 colon, 6.28% (active).
Consider `CC1=C(NCCN2CCCC2)C(=O)c2c(OCc3ccc(C(F)(F)F)cc3)cccc2C1=O`, for which the growth in the experiment with SR leukemia was -15.7% (active); in the experiment with OVCAR-8 ovarian it was 77%; in the experiment on OVCAR-5 ovarian it was 90.1%; in the experiment with OVCAR-4 ovarian, 84.7%; in the experiment with SK-OV-3 ovarian, 95.6%; with OVCAR-3 ovarian, 83.6%. The growth with HS 578T breast is 87.6%; in the experiment with NCI/ADR-RES ovarian, 87.5%; in the experiment on T-47D breast it was 73.6%; in the experiment on MDA-MB-435 melanoma, 70.9%; in the experiment with SW-620 colon it was 83.5%; in the experiment with MCF7 breast it was 59.9%. In addition, the values for the growth in the experiment with HCT-116 colon, in the experiment on HCC-2998 colon and in the experiment with KM12 colon were 33.9%, 107% and 85%, respectively.
As for `CNC(=O)c1cc(Oc2ccc3nc(NC(=O)Nc4ccc(N5CCC(N(C)C)CC5)cc4)sc3c2)ccn1`, the growth is 0.621% (active) in the experiment on SR leukemia; 89.3% in the experiment with OVCAR-8 ovarian; 114% in the experiment on OVCAR-5 ovarian; 80.7% with OVCAR-4 ovarian; 102% in the experiment on SK-OV-3 ovarian; 89% in the experiment on IGROV1 ovarian. For the same compound, the growth with OVCAR-3 ovarian was 90.1%; in the experiment on HS 578T breast it was 80.9%; in the experiment with NCI/ADR-RES ovarian, 110%; in the experiment on T-47D breast, 78.1%; in the experiment with BT-549 breast, 98.7%; with MDA-MB-435 melanoma, 98.8%. Also, the growth is 71.6% in the experiment with SW-620 colon; 67.7% in the experiment with MCF7 breast; 39% in the experiment on HCT-116 colon; 95.4% with HCC-2998 colon; 60.4% in the experiment on KM12 colon.
With `O=S(=O)(Nc1ccc(Cl)cc1Cl)c1ccc(-c2cnc(C3CC3)o2)cc1`, the growth is 21.6% in the experiment with RPMI-8226 leukemia; 26.5% with OVCAR-8 ovarian; 40.2% with OVCAR-5 ovarian; 52.6% in the experiment on OVCAR-4 ovarian; 41.6% with SK-OV-3 ovarian; 29.2% with IGROV1 ovarian. Also, the growth in the experiment with OVCAR-3 ovarian was -17.8% (active); with HS 578T breast, 9.44% (active); in the experiment on NCI/ADR-RES ovarian it was 0.514% (active); in the experiment on T-47D breast, 33.9%; with BT-549 breast it was 47%; with MDA-MB-435 melanoma, -5.62% (active). In addition, the growth was 21% in the experiment with SW-620 colon; 15.3% in the experiment on MCF7 breast; 24.9% with HCT-116 colon; 39.3% with HCC-2998 colon; 33.3% in the experiment with KM12 colon.
For `CCN(CC)CC#CCOC(=O)[C@]1(C)CCC[C@@]2(C)[C@H]1CC(C=O)=C1C=C(C(C)C)CC[C@@H]12`, the growth was 20.1% in the experiment on SR leukemia; 73.5% with OVCAR-8 ovarian; 82.7% in the experiment on OVCAR-5 ovarian; 69.5% with OVCAR-4 ovarian; 73.4% in the experiment with SK-OV-3 ovarian; 63.2% in the experiment with IGROV1 ovarian. Besides, the growth in the experiment on OVCAR-3 ovarian was 69.1%; in the experiment with HS 578T breast, 67.1%; in the experiment with NCI/ADR-RES ovarian it was 70.9%; with MDA-MB-435 melanoma it was 76.4%; with SW-620 colon, 57.2%; with MCF7 breast it was 68.1%. In addition, the growth is 36.1% in the experiment on HCT-116 colon, 94.6% in the experiment with HCC-2998 colon and 55.3% in the experiment with KM12 colon.
In the case of `O=[N+]([O-])c1c(F)cccc1Nc1cccc(F)c1`, the growth was 102% with SR leukemia; 102% in the experiment on OVCAR-8 ovarian; 97.3% with OVCAR-5 ovarian; 95.9% in the experiment with OVCAR-4 ovarian; 117% with IGROV1 ovarian; 102% in the experiment with HS 578T breast. Besides, the growth is 110% with NCI/ADR-RES ovarian; 108% in the experiment with T-47D breast; 118% with BT-549 breast; 105% with MDA-MB-435 melanoma; 108% with SW-620 colon; 90.3% with MCF7 breast. The growth in the experiment with HCT-116 colon is 99.5%; with HCC-2998 colon, 102%; in the experiment on KM12 colon it was 115%.
With `c1ccc2sc(SCCCn3ccnc3)nc2c1`, the growth in the experiment with SR leukemia was 87.9%; in the experiment on OVCAR-8 ovarian it was 88.2%; in the experiment on OVCAR-5 ovarian it was 118%; in the experiment with OVCAR-4 ovarian it was 93.2%; in the experiment with SK-OV-3 ovarian, 90.2%; in the experiment with IGROV1 ovarian, 103%. Further, the growth in the experiment with OVCAR-3 ovarian is 86.4%; with HS 578T breast, 102%; with NCI/ADR-RES ovarian, 94.2%; in the experiment on T-47D breast, 75.5%; in the experiment with BT-549 breast it was 96.8%; in the experiment on MDA-MB-435 melanoma it was 97.6%. The growth in the experiment with SW-620 colon is 97.4%; with MCF7 breast, 88.1%; with HCT-116 colon, 92.5%; in the experiment on HCC-2998 colon it was 94.1%; in the experiment on KM12 colon it was 97.8%.
In the case of `O=C1Nc2c(ccc(Cl)c2Cl)/C1=C/c1cc(Br)c(O)c(Br)c1`, the growth is 39.3% in the experiment on SR leukemia; 51.4% in the experiment on OVCAR-8 ovarian; 87.1% in the experiment on OVCAR-5 ovarian; 64.9% with OVCAR-4 ovarian; 63% with SK-OV-3 ovarian; 47% with IGROV1 ovarian. In addition, the growth with OVCAR-3 ovarian was 27.3%; in the experiment with HS 578T breast it was 43.5%; with NCI/ADR-RES ovarian, 32.4%; with T-47D breast it was 54.8%; with BT-549 breast, 29.2%; with MDA-MB-435 melanoma, -29.4% (active). In addition, the growth was 36.1% in the experiment on SW-620 colon; 52.8% in the experiment on MCF7 breast; 58.4% with HCT-116 colon; 68.7% in the experiment on HCC-2998 colon; 32.5% in the experiment with KM12 colon.
